“And” between values parts separate entries of the source, which are not always exact repeats. Identical values can stand only once. Unmarked numbers belong to inactive results. Rule as the data show it: active = inhibition above about 80%; inactive = the rest.
assay: growth inhibition, single agents and combos, CRL2098, cell-based, BGB or cisplatin IC20 combos, synergistic combos for chromothripsis tumors (AID 1671454); conditions: CRL2098 osteosarcoma cells, drug combinations, at 0.5 µM, stronger effect = higher value;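 also: cells exposed for 96 h before readout; 0% = vehicle DMSO and 100% = killing by high DMSO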

Structure (SMILES)	inhibition
Cc1c(N)nc(C(CC(N)=O)NCC(N)C(N)=O)nc1C(=O)NC(C(=O)NC(C)C(O)C(C)C(=O)NC(C(=O)NCCc1nc(-c2nc(C(=O)NCCC[S+](C)C)cs2)cs1)C(C)O)C(O[C@@H]1O[C@@H](CO)[C@@H](O)[C@H](O)[C@@H]1O[C@H]1O[C@H](CO)[C@@H](O)[C@H](OC(N)=O)[C@@H]1O)c1cnc[nH]1 (stereo partly drawn)	33.9% and 38.3%
O=c1[nH]c(=O)n(C2OC(CO)C(O)C2O)cc1F (stereo not drawn)	-23.1%
O=P(O)(NCCCl)NCCCl	-58.4%
CC1(C)C(C(=O)Nc2ccc(S(=O)(=O)c3ccc(NC(=O)C4C(C)(C)C4(C)C)cc3)cc2)C1(C)C	-53.9%
CCC1(O)C(=O)OCc2c1cc1n(c2=O)Cc2cc3ccccc3nc2-1 (stereo not drawn)	61.8% and 62.7%
NC(Cc1ccc(N(CCCl)CCCl)cc1)C(=O)O (stereo not drawn)	-91.3%
COc1cc([C@@H]2c3cc4c(cc3[C@H](O)[C@H]3COC(=O)[C@H]23)OCO4)cc(OC)c1O	57.9% and 29.8%
COc1cc(C2c3cc4c(cc3C(O)C3COC(=O)C23)OCO4)cc(OC)c1OC (stereo not drawn)	38.6%
